These molecules were tested against Tyrosine-protein kinase SYK (Homo sapiens) (UniProt P43405). Settings: at 10 µM.

Structure (SMILES)	residual activity [%]
CO[C@H]1[C@@H](OC)C[C@H](C)[C@@H](OC)C2=CC(=O)C=C(NC(=O)/C(C)=C/C=C/[C@H](OC)[C@@H](OC(N)=O)/C(C)=C/[C@@H]1C)C2=O	87
O=C1NC(=O)c2c1c1c3ccccc3[nH]c1c1[nH]c3cc(Br)ccc3c21	79
CCC(=O)Nc1ccc2ncnc(Nc3cccc(Br)c3)c2c1	84
CC(C)n1cnc2c(NCc3ccccc3)nc(NCCCO)nc21	105
CCN(CC)C(=O)c1ccc(Nc2nc(OCC3CCCCC3)c3nc[nH]c3n2)cc1	13
CO[C@H]1C[C@@H]2CC[C@@H](C)[C@@](O)(O2)C(=O)C(=O)N2CCCC[C@H]2C(=O)O[C@H]([C@H](C)C[C@@H]2CC[C@@H](O)[C@H](OC)C2)CC(=O)[C@H](C)/C=C(\C)[C@@H](O)[C@@H](OC)C(=O)[C@H](C)C[C@H](C)/C=C/C=C/C=C/1C	78
COc1ccc(C(=O)Nc2sc3c(c2C(N)=O)CCCC3)cc1OC	89
COc1cc2ncnc(N3CCN(C(=O)Nc4ccc(Oc5ccccc5)cc4)CC3)c2cc1OC	83
CC(C)n1cnc2/c(=N/c3cccc(Cl)c3)nc(NCCO)[nH]c21	56
CN(C)c1ccc(/C=C2\C(=O)Nc3ccccc32)cc1	91
O=[N+]([O-])c1ccc(-c2nc(-c3ccc(F)cc3)c(-c3ccncc3)[nH]2)cc1	107
Cc1cc2ncc(-c3ccccc3)nc2cc1C	108
CC#CC(=O)Nc1cc2c(Nc3ccc(F)c(Cl)c3)ncnc2cn1	87
Nc1ccc2ncnc(NCCc3ccc(Oc4ccccc4)cc3)c2c1	78
O=C1NC(=O)/C(=C/c2ccc3c(c2)OC(F)(F)O3)S1	73
O=C(O)c1ccc2c3c1cccc3c(=O)n1c3ccccc3nc21	105
Cc1ccc(S(=O)(=O)/C=C/C#N)cc1	109
Cc1ccc(NC2=CC(=O)c3sc(C)nc3C2=O)cc1	113

Structure (SMILES)	residual activity [%]
CC(=O)c1ccc(N2CCOCC2)cc1O	101
O=C1NC(=O)/C(=C\c2ccc3nccnc3c2)S1	92
COc1cccc(-c2cc(=O)c3ccccc3o2)c1N	113
N#CCCc1ccc2c(c1)-c1[nH]c3ccc([N+](=O)[O-])cc3c1CC(=O)N2	41
COc1cc2ncnc(Nc3ccc(Oc4ccccc4)cc3)c2cc1OC	111
NC(=O)c1ccc2[nH]c(-c3ccc(Oc4ccc(Cl)cc4)cc3)nc2c1	96
COc1cc2ncnc(Nc3ccc(O)c(Br)c3)c2cc1OC	68
O=c1cc(-c2cccc3c2Sc2ccccc2S3)oc(N2CCOCC2)c1	90
Nc1cccc(-c2cc3c(Oc4cccc(O)c4)ncnc3[nH]2)c1	3
O=C(Nc1cccc(Nc2nccc(Nc3cccc(C(F)(F)F)c3)n2)c1)C1CC1	75
Oc1n[nH]c2nnc(-c3c(-c4ccccc4)nn4ccccc34)cc12	105
C[C@@H](N)[C@H]1CC[C@H](C(=O)Nc2ccncc2)CC1	102
O=C1Nc2cc(Br)ccc2/C1=C1/Nc2ccccc2/C1=N\O	37
O=Nc1c(-c2c(O)[nH]c3ccccc23)[nH]c2ccccc12	60
Nc1n[nH]c2nnc(-c3c(-c4ccccc4)nn4ccccc34)cc12	110
CCN(CC)CCCCN1c2ccccc2Oc2ccc(Cl)cc21	93
O=C(Nc1cccc(Nc2cc(Nc3cccc(C(F)(F)F)c3)ncn2)c1)C1CC1	105

These molecules were tested against T1, Mitogen-activated protein kinase kinase kinase 7 (Homo sapiens) (UniProt O43318). Settings: at 1 µM.
T1 sequence (whole entry): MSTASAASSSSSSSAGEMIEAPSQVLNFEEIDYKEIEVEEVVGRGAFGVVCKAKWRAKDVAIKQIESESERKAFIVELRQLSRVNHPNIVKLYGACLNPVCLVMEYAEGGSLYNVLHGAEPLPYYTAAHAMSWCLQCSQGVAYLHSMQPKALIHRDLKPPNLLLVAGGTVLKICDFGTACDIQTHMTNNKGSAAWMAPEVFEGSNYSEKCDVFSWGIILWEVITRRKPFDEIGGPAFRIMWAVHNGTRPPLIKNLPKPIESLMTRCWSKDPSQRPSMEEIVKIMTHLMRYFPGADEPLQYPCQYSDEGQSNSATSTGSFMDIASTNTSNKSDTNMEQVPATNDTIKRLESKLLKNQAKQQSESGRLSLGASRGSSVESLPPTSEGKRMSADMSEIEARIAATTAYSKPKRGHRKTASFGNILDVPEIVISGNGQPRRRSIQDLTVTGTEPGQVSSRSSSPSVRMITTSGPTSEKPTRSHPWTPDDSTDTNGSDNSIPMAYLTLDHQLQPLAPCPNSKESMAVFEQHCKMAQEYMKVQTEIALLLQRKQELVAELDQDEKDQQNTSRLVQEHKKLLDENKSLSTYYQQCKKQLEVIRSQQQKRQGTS

Structure (SMILES)	residual activity [%]
CO[C@H]1[C@@H](OC)C[C@H](C)[C@@H](OC)C2=CC(=O)C=C(NC(=O)/C(C)=C/C=C/[C@H](OC)[C@@H](OC(N)=O)/C(C)=C/[C@@H]1C)C2=O	96
O=C1NC(=O)c2c1c1c3ccccc3[nH]c1c1[nH]c3cc(Br)ccc3c21	94
CCC(=O)Nc1ccc2ncnc(Nc3cccc(Br)c3)c2c1	92
CC(C)n1cnc2c(NCc3ccccc3)nc(NCCCO)nc21	96
CCN(CC)C(=O)c1ccc(Nc2nc(OCC3CCCCC3)c3nc[nH]c3n2)cc1	47
CO[C@H]1C[C@@H]2CC[C@@H](C)[C@@](O)(O2)C(=O)C(=O)N2CCCC[C@H]2C(=O)O[C@H]([C@H](C)C[C@@H]2CC[C@@H](O)[C@H](OC)C2)CC(=O)[C@H](C)/C=C(\C)[C@@H](O)[C@@H](OC)C(=O)[C@H](C)C[C@H](C)/C=C/C=C/C=C/1C	89
COc1ccc(C(=O)Nc2sc3c(c2C(N)=O)CCCC3)cc1OC	86
COc1cc2ncnc(N3CCN(C(=O)Nc4ccc(Oc5ccccc5)cc4)CC3)c2cc1OC	85
CC(C)n1cnc2/c(=N/c3cccc(Cl)c3)nc(NCCO)[nH]c21	77
CN(C)c1ccc(/C=C2\C(=O)Nc3ccccc32)cc1	100
O=[N+]([O-])c1ccc(-c2nc(-c3ccc(F)cc3)c(-c3ccncc3)[nH]2)cc1	104
Cc1cc2ncc(-c3ccccc3)nc2cc1C	96
CC#CC(=O)Nc1cc2c(Nc3ccc(F)c(Cl)c3)ncnc2cn1	91
Nc1ccc2ncnc(NCCc3ccc(Oc4ccccc4)cc3)c2c1	92
O=C1NC(=O)/C(=C/c2ccc3c(c2)OC(F)(F)O3)S1	96
O=C(O)c1ccc2c3c1cccc3c(=O)n1c3ccccc3nc21	89
Cc1ccc(S(=O)(=O)/C=C/C#N)cc1	96
Cc1ccc(NC2=CC(=O)c3sc(C)nc3C2=O)cc1	86

Structure (SMILES)	residual activity [%]
CC(=O)c1ccc(N2CCOCC2)cc1O	93
O=C1NC(=O)/C(=C\c2ccc3nccnc3c2)S1	94
COc1cccc(-c2cc(=O)c3ccccc3o2)c1N	101
N#CCCc1ccc2c(c1)-c1[nH]c3ccc([N+](=O)[O-])cc3c1CC(=O)N2	57
COc1cc2ncnc(Nc3ccc(Oc4ccccc4)cc3)c2cc1OC	96
NC(=O)c1ccc2[nH]c(-c3ccc(Oc4ccc(Cl)cc4)cc3)nc2c1	92
COc1cc2ncnc(Nc3ccc(O)c(Br)c3)c2cc1OC	81
O=c1cc(-c2cccc3c2Sc2ccccc2S3)oc(N2CCOCC2)c1	101
Nc1cccc(-c2cc3c(Oc4cccc(O)c4)ncnc3[nH]2)c1	48
O=C(Nc1cccc(Nc2nccc(Nc3cccc(C(F)(F)F)c3)n2)c1)C1CC1	105
Oc1n[nH]c2nnc(-c3c(-c4ccccc4)nn4ccccc34)cc12	87
C[C@@H](N)[C@H]1CC[C@H](C(=O)Nc2ccncc2)CC1	109
O=C1Nc2cc(Br)ccc2/C1=C1/Nc2ccccc2/C1=N\O	89
O=Nc1c(-c2c(O)[nH]c3ccccc23)[nH]c2ccccc12	64
Nc1n[nH]c2nnc(-c3c(-c4ccccc4)nn4ccccc34)cc12	90
CCN(CC)CCCCN1c2ccccc2Oc2ccc(Cl)cc21	97
O=C(Nc1cccc(Nc2cc(Nc3cccc(C(F)(F)F)c3)ncn2)c1)C1CC1	95

Source: ChEMBL document CHEMBL2218924, “A broad activity screen in support of a chemogenomic map for kinase signalling research and drug discovery” (Biochem J, 2013)
